# Source: PubChem BioAssay (NCATS)
# Results filed as inconclusive are left out. Where a call stands in place of a potency, no number is given. The source made the active and inactive calls. Calls follow the shape of the dose curve; as a rule, active = well fitted inhibition curve with a large enough effect; inconclusive = small, poorly fitted or top-dose-only effect; inactive = flat fitted curve, though single readings scatter.
# Molecular target: Calcium and integrin-binding protein 1 (Homo sapiens) (UniProt Q99828)
# Assay: Primary qHTS for Identification of Calcium Integrin Binding Protein 1 (CIB1) Competitor (AID 1508620); also: top concentration of the series differs between compounds
# Conditions: CIB1-GST / FITC-alphaIIb peptide fluorescence polarization; series mostly up to 114 µM
# In short: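 Fluorescence polarization competition: GST-tagged CIB1 (1 uM final) preincubated with compound 15 min at room temperature, then FITC-labelled alphaIIb peptide (100 nM final) added. After 15 min at room temperature, polarization read at Ex 480/Em 540.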
# Chain of Calcium and integrin-binding protein 1 (Homo sapiens) (Q99828 whole entry, looked up): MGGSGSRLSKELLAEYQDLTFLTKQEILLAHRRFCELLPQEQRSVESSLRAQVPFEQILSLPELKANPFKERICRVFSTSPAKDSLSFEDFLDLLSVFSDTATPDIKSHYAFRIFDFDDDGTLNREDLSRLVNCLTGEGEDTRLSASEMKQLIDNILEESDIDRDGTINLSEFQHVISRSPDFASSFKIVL
row,SMILES,Potency
1,N#Cc1cccc(OC2=NS(=O)(=O)c3ccccc32)c1,inactive
2,Cc1csc(CNc2ncnc3ccc(-c4ccco4)cc23)c1,inactive
3,O=C1c2ccccc2C(=O)N1c1ccc(O)cc1,inactive
4,CCCCC(O)C(=O)Nc1cc(C(F)(F)F)ccc1Cl (stereo not given),inactive
5,c1csc(CNc2ccc(N3CCOCC3)cc2)c1,inactive
6,CN(Cc1ccccc1)C(=O)C1CCN(Cc2cccc3ccccc23)CC1,inactive
7,N#CN1CCC(NS(=O)(=O)c2cccc(F)c2)C1 (stereo not given),inactive
8,Cc1ccc(NS(=O)(=O)c2cc3c(cc2NCC(C)(C)O)NC(=O)CC3)cc1C,inactive
9,O=C1c2ccccc2C(=O)N1c1cccc(Cl)c1,inactive
10,COc1ccc(C2=Nn3c(nnc3-c3cc(OC)ccc3OC)SC2)cc1,inactive
11,CC(=O)Nc1cccc([S+](=O)([O-])N2CCCN([S+](=O)([O-])c3cccc(NC(C)=O)c3)CC2)c1,inactive
12,O=S(=O)(c1ccc2c(c1)OCCO2)N1CCN(S(=O)(=O)c2ccccc2OC(F)(F)F)CC1,inactive
13,COc1ccc(-c2c(NC(C)=O)sc3c2CCNC3)cc1,inactive
14,Cc1ccc(OCCn2c(CCNC(=O)C3CCN(C(=O)OC(C)(C)C)CC3)nc3ccccc32)cc1,inactive
15,Fc1cnc(-c2ccccc2C(F)F)nc1NCc1ccc(-c2ccn[nH]2)cc1,inactive
16,FC(F)(F)c1ccc(-c2ccc(CNc3nc(-c4ccccc4C(F)(F)F)nc4ccccc34)cc2)cn1,inactive
17,COc1ccnc(NC(=S)N2CCN(c3cccc(Cl)c3Cl)CC2)c1,inactive
18,CN1C(=O)NC(c2ccccc2Cl)C2=C1CCCC2=O (stereo not given),inactive
19,CC(C)(C)NS(=O)(=O)c1cccc(Nc2nn3c(=O)c4ccccc4nc3s2)c1,inactive
20,COc1ccc(C2c3c(ncn(CCN4CCOCC4)c3=N)Oc3ccc4ccccc4c32)cc1 (stereo not given),inactive

row,SMILES,Potency
1,CCCc1nnc(-c2cnn(C)c2N)n1CCCn1ccnc1,inactive
2,COc1ccc(N2C[C@]34C=C[C@H](O3)C(C(=O)O)C4C2=O)cc1OC (stereo not given in full),inactive
3,CNc1nc(C#N)c(-c2cccc3ccccc23)o1,inactive
4,O=C1CCc2cc(S(=O)(=O)Nc3cccc(Oc4ccccc4)c3)ccc2N1,inactive
5,c1ccc(CNc2ccc(N3CCOCC3)cc2)cc1,inactive
6,CC(C)(C)OC(=O)N1CCN(c2ccc(NCc3ncc(-c4ccc(C#N)cc4)s3)cc2)CC1,inactive
7,NC(=O)C1CCN(c2nc(-c3cccc(Br)c3)cs2)CC1,inactive
8,O=C(Nc1ccc(-c2nc3ccccc3[nH]2)cc1)c1ccc2sccc2c1,inactive
9,O=C(NC1CCCc2c1cnn2-c1ccc(F)cc1F)C1CC1 (stereo not given),inactive
10,CCC(=O)Nc1ccc(OCc2cc(C3Nc4ccccc4C(=O)N3Cc3ccccc3)ccc2OC)cc1 (stereo not given),inactive
11,COc1cc(-c2ccc3ncnc(NCc4ccc(C)o4)c3c2)cc(OC)c1OC,inactive
12,O=[N+]([O-])c1cc(C(F)(F)F)ccc1N1CCN(C(=S)Nc2cc(Cl)ccn2)CC1,inactive
13,O=c1c(Nc2ccc(Cl)c(Cl)c2)c(Nc2nnc(-c3ccncc3)s2)c1=O,inactive
14,COc1cc(O)c(C(CC(=O)N2CCCC(CN3CCCCC3)C2)c2ccc3c(c2)OCO3)c(OC)c1 (stereo not given),inactive
15,N#Cc1c(-c2ccc(C(F)(F)F)cc2)no[n+]1[O-],inactive
16,Cc1ccc(CNc2ncnc3ccc(-c4ccoc4)cc23)o1,inactive
17,O=C1CCCC2=C1C(c1[nH]ncc1Cl)N=C(Nc1nc3cc(F)ccc3o1)N2 (stereo not given),inactive
18,O=C(Nc1ccc(F)c(C(F)(F)F)c1)Nc1nnc(-c2ccncc2)o1,inactive
19,FC(F)(F)c1cc(-c2ccc(CNc3nc(-c4ccncc4)nc4ccccc34)cc2)ccn1,inactive
20,CC(=O)Nc1oc(-c2cccc3ccccc23)nc1C#N,inactive
